This note sets out measurements from ChEMBL document CHEMBL3988442, “University of Dundee, Small-Polar-MMV Screening Library” (2021).

Structures are written as SMILES.

For this experiment, the target named is T1, Tyrosyl-tRNA synthetase, putative (Trypanosoma cruzi (strain CL Brener)) (UniProt Q4DSP6).
T1 sequence (whole entry): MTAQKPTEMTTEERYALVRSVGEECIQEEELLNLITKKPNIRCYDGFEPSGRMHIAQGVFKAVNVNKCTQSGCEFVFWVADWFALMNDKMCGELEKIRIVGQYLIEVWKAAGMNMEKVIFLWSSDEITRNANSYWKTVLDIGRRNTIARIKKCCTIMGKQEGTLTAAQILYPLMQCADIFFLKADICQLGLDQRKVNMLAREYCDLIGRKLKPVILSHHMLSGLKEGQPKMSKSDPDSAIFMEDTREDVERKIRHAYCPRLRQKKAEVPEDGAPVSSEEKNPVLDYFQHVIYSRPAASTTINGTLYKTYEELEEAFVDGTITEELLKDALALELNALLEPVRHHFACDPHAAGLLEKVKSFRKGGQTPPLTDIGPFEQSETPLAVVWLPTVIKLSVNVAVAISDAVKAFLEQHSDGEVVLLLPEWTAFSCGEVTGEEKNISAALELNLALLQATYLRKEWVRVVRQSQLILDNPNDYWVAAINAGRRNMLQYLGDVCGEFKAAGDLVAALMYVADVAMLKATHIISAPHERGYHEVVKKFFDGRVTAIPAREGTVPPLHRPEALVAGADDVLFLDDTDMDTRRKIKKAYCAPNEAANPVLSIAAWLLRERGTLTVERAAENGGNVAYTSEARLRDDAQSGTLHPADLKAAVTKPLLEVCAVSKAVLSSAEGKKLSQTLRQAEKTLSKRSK
In words: Trypanosoma cruzi tyrosyl tRNA synthetase (TcYRS) _High Tyrosine SOP. Format: functional. Also on record: scale not given: in the data most compounds retested in dose-response had high values. The conditions noted are these: 30 µM.
`CCn1nc(C)c(CNC(=O)c2cn(CC3CCCO3)nn2)c1C` (stereo not given): the Percent Effect worked out at 6.01%.
`CN1CCCc2cc(CNC(=O)c3ccc(NC4CC4)nc3)ccc21`: the Percent Effect is 6.25%.
Take `Cc1ccc(CNC2CCCc3c2cnn3C)s1` (stereo not given): the Percent Effect was found to be 9.52%.
Take `Cc1nc(CN2CCN(CC(=O)Nc3c(C)cccc3C)CC2)no1`: the Percent Effect was 7.62%.
On to `CC(=O)N1CCC(C(=O)c2cc(C)cnc2N)CC1`, for which the Percent Effect stood at 4.25%.
Regarding `CC(=O)N1C[C@H](NC(=O)c2cscn2)[C@@H]2OCCC[C@@H]21`, the Percent Effect was -1.08%.
For `NC(=O)COc1ccc(CNCc2ccc(F)cc2F)cc1`, the Percent Effect was 9.47%.
In the case of `CCCNC(=O)CN1CCN(Cc2csc(C(C)(C)C)n2)CC1` it was 2.46%; in that of `CCN1CC2(CCNCC2)COc2ccccc2S1(=O)=O`, -7.41%; in that of `Cc1ccccc1CSc1nc(N)cc(N2CC[C@@H](O)C2)n1`, 20.4%.
`O=C1CC2(CCN(CCO)CC2)CN1Cc1cc(F)cc(F)c1`: the Percent Effect amounted to 2.1%.
As to `O=C(c1csc(-c2cccs2)n1)N1CCCC1Cn1cccn1` (stereo not given), the Percent Effect worked out at 3.45%.
With `CS(=O)(=O)N1CCC(Oc2ccc(C(=O)N3CCSCC3)cc2Cl)CC1`, the Percent Effect amounted to 3.16%.
In the case of `CCc1nnc2n1CCN(Cc1csc(-c3cnn(C)c3)n1)C2` it was 5.26%; in that of `CN(C)C(=O)CNC(=O)c1ccc(Cl)cc1F`, 6.38%.
`Fc1ccc(-c2cnc(CN3CCCC3Cn3cccn3)o2)cc1` (stereo not given): the Percent Effect was 2.46%.
Consider `Cc1cccnc1NCCNC(=O)[C@H]1CNC[C@@H](C(=O)N2CCCC2)C1`, for which the Percent Effect was 5.21%.
For `Cc1cnc(NC(=O)c2ccc(-n3ncc(C#N)c3N)cc2)s1`, the Percent Effect stood at 11.3%.
Turning to `NCc1cnn(-c2ccccc2C(=O)NCCCn2ccnc2)c1`, the Percent Effect stood at 7.53%.
Regarding `CN(Cc1cnn(C)c1)C(=O)NC1CCN(Cc2ccccn2)CC1`, the Percent Effect is 3.88%.
